The record followed here is PubChem BioAssay (Tox21).

The nature of test [1]: qHTS assay to test for compound auto fluorescence at 535 nm (green) in HEK293 cells (AID 720680). A general note: Quantitative high-throughput screening tests each substance at several concentrations.
Test [2] is described as follows: qHTS assay to test for compound auto fluorescence at 590 nm (red) in HEK293 cell free culture (AID 720683). Summed up:
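Cell-free wells of DMEM with 10% FBS received compound, and intrinsic fluorescence was read at excitation/emission 540/590 nm. Values expressed as equivalence to Rose Bengal sodium.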

The nature of test [3]: qHTS assay to test for compound auto fluorescence at 590 nm (red) in HepG2 cell free culture (AID 720684). Summed up: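 Compounds are added to culture medium (MEM, 10% FBS) lacking cells, then fluorescence is read at excitation 540 nm, emission 590 nm, with Rose Bengal sodium as the equivalency standard.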
Test [4] can be described thus: qHTS assay to test for compound auto fluorescence at 460 nm (blue) in HepG2 cell free culture (AID 720685). Summed up:
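Compound (23 nL) or DMSO pinned into cell-free MEM with 10% FBS; blue fluorescence read at 405/460 nm excitation/emission, expressed as auto-fluorescence equivalency to triamterene.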

A short description of test [5]: qHTS assay to test for compound auto fluorescence at 535 nm (green) in HepG2 cell free culture (AID 720686).
A short description of test [6]: qHTS assay to test for compound auto fluorescence at 460 nm (blue) in HepG2 cells (AID 720687). Summed up: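 HepG2 cells in MEM with 10% FBS, attached overnight at 37 C, were exposed to compound or DMSO for 1 hr at 37 C, 5% CO2. Blue fluorescence was read at 405/460 nm, with triamterene as reference fluorophore.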
The nature of test [7]: qHTS assay for identifying genotoxic compounds that show differential cytotoxicity against isogenic chicken DT40 cell lines with known DNA damage response pathways - wild type cell line (AID 743012). Further: nearly all actives have a fitted effect of over 60% in size. Further: potency means the concentration at half of the fitted maximal effect. Summed up: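 Wild-type DT40 cells (300/well) exposed to compounds for 40 hours at 37 C/5% CO2. Viability read by CellTiter-Glo luminescence after 30 min at room temperature.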

Test [8] in a line: qHTS assay for identifying genotoxic compounds that show differential cytotoxicity against isogenic chicken DT40 cell lines with known DNA damage response pathways - Rev3 mutant cell line (AID 743014). Further: nearly all actives have a fitted effect of over 55% in size. Further: potency means the concentration at half of the fitted maximal effect.
The nature of test [9]: qHTS assay for identifying genotoxic compounds that show differential cytotoxicity against isogenic chicken DT40 cell lines with known DNA damage response pathways - Rad54/Ku70 mutant cell line (AID 743015). Further: nearly all actives have a fitted effect of over 60% in size. Further: potency means the concentration at half of the fitted maximal effect.
Test [10] in a line: qHTS assay to identify small molecule antagonists of the androgen receptor (AR) signaling pathway - cell viability counter screen (AID 743033; further: nearly all actives have a fitted effect of over 45% in size).
The target of test [11] is Glucocorticoid receptor (Homo sapiens) (UniProt P04150). Nature of the test: qHTS assay to identify small molecule agonists of the glucocorticoid receptor (GR) signaling pathway (AID 720691; active means well fitted activation curve with a large enough effect in the signal ratio in the repeat runs, not every such curve was filed as active; inconclusive means weak or mixed curves, or effect the other way; inactive means no such curve, though single readings can be large or run the other way; the % refers to the signal ratio; further: potency means the concentration at half of the fitted maximal effect). Summed up: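 GR-bla HeLa cells carrying a GRE-driven beta-lactamase reporter, exposed to compounds for 18 h at 37 C. Reporter activation read as fluorescence after 2 h with LiveBLAzer B/G FRET substrate at room temperature.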

Test [12] shares this target. Nature of the test: qHTS assay to identify small molecule antagonists of the glucocorticoid receptor (GR) signaling pathway (AID 720692; active means well fitted inhibition curve with a large enough effect in the signal ratio in the repeat runs, not every such curve was filed as active; inconclusive means weak or mixed curves, or effect the other way; inactive means no such curve, though single readings can be large or run the other way; the % refers to the signal ratio). Summed up:
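GR-bla HeLa cells carrying a GRE-driven beta-lactamase reporter received compound after 4 h plating, then dexamethasone (5 nM final). After 18 h at 37C, the FRET substrate was loaded for 2 h at room temperature and fluorescence read.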

Test [13] can be described thus: qHTS assay to identify small molecule antagonists of the glucocorticoid receptor (GR) signaling pathway - cell viability counter screen (AID 720693). Further: nearly all actives have a fitted effect of over 55% in size.
Test [14] can be described thus: qHTS assay to identify small molecule antagonists of the androgen receptor (AR) signaling pathway using the MDA cell line - cell viability counter screen (AID 743041; further: nearly all actives have a fitted effect of over 45% in size). Summed up: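 Same-well cytotoxicity was assessed by CellTiter-Fluor in MDA-kb2 AR-luc cells after 16 h of compound treatment under R1881 agonism.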
Test [15] can be described thus: qHTS assay to test for compound auto fluorescence at 535 nm (green) in HEK293 cell free culture (AID 720682). Summed up:
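Read-out: 485/535 nm fluorescence intensity, calibrated against fluorescein. Medium only (DMEM + 10% FBS, no cells); test compound or DMSO vehicle added by pintool before plate reading.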

Test [16] can be described thus: qHTS assay to identify small molecule antagonists of the thyroid receptor (TR) signaling pathway - cell viability counter screen (AID 743064). Further: nearly all actives have a fitted effect of over 50% in size. Further: potency means the concentration at half of the fitted maximal effect. Summed up:
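GH3.TRE-Luc rat pituitary cells carrying a TRE-luciferase reporter were treated with compound plus 1 nM T3 (final) for 23.5 h at 37 °C. Viability was then read in the same wells by CellTiter-Fluor fluorescence after a further 30 min.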

For test [17], the target named is Androgen receptor (Homo sapiens) (UniProt P10275). Briefly: qHTS assay to identify small molecule agonists of the androgen receptor (AR) signaling pathway using the MDA cell line (AID 743040; further: nearly all actives have a fitted effect of over 20% in size). Summed up:
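Human breast carcinoma MDA-kb2 reporter cells (MMTV-luc, AR/GR elements) were treated for 16 h at 37C in 0% CO2 following a 5 h settling period. Signal was quantified by ONE-Glo luminescence.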

Test [18] shares this target. Nature of the test: qHTS assay to identify small molecule agonists of the androgen receptor (AR) signaling pathway (AID 743036; active means well fitted activation curve with a large enough effect in the signal ratio in the repeat runs, with a control signal flat, not every such curve was filed as active; inconclusive means weak or mixed curves, or effect the other way; inactive means no such curve, though single readings can be large or run the other way; the % refers to the signal ratio). Summed up: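 HEK293 cells stably carrying a UAS-driven beta-lactamase reporter (GeneBLAzer AR-UAS-bla-GripTite) were plated at 2,000 cells/well, rested 4 h at 37C, then exposed to compounds in DMSO for 16 h. LiveBLAzer B/G FRET substrate was added for 2 h at room temperature; fluorescence read.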

Values without a mark were called inactive. The source made the active and inactive calls. Unless noted, the call rests on the fitted dose curve; in most records, active means well fitted curve in the direction sought with a large enough effect in the repeat runs; inconclusive means weak or mixed curves; inactive means no such curve, though single readings can be large; an effect the other way counts as inactive or inconclusive.

Chain of Glucocorticoid receptor (Homo sapiens) (P04150 whole entry, looked up): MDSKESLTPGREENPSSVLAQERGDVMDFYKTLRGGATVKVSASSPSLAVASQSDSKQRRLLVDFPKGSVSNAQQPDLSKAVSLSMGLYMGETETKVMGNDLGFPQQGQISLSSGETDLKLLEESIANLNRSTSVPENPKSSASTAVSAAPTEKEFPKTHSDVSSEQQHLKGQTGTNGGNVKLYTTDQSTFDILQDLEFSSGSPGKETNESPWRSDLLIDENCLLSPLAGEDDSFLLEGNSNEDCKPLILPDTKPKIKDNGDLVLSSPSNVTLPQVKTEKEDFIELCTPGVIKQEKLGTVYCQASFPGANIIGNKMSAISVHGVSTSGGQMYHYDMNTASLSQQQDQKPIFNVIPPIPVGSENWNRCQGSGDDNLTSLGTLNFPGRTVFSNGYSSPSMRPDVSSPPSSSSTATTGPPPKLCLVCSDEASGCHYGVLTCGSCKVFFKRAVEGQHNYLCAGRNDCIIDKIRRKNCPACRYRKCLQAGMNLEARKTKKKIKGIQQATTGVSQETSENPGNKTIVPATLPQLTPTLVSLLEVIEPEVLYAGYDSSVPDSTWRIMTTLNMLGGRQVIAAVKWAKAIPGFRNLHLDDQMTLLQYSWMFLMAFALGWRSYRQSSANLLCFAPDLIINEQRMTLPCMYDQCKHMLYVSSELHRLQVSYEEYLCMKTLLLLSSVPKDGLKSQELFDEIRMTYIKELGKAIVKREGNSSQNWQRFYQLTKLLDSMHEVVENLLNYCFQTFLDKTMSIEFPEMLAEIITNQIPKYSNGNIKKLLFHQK
Chain of Androgen receptor (Homo sapiens) (P10275 whole entry, looked up): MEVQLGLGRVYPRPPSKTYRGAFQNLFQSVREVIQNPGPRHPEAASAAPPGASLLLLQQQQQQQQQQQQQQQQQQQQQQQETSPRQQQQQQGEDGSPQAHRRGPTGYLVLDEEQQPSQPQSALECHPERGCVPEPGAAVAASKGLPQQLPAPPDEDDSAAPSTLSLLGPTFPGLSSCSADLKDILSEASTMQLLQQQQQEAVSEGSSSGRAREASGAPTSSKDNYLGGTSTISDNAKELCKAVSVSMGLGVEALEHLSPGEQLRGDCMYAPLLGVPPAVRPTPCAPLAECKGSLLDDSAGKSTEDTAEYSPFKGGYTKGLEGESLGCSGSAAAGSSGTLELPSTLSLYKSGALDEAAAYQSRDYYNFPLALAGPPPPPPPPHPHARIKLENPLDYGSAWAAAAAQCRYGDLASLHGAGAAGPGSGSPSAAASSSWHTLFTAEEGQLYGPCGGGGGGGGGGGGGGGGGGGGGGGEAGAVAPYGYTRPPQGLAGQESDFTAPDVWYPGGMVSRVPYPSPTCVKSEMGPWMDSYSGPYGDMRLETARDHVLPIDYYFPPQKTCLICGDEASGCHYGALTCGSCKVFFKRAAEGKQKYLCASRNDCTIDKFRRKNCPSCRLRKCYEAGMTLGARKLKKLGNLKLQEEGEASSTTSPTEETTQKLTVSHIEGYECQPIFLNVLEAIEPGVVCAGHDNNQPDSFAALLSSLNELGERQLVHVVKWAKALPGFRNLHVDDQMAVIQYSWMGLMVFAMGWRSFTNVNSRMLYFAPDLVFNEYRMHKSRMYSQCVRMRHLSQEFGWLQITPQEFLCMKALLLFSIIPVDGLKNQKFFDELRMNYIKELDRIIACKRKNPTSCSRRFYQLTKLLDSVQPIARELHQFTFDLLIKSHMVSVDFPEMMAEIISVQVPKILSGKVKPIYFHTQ

`CC(C)C(OC(=O)c1ccccc1)C(C)(C)COC(=O)c1ccccc1` (configuration not stated): the call in test [1], in test [2], in test [3] and in [5] was inactive. In addition, the Potency result in test [4], in test [6] and in test [10] was “inactive” each time. In addition, the figures for the Potency in test [7], in test [8] and in test [9] were 21.7 µM (active), 27.3 µM (active) and 24.3 µM (active), respectively.
On to `NC(=O)N(O)[C@@H]1COc2cc(OCc3ccccc3)ccc21`, for which the call in test [1], in test [2], in test [3] and in test [5] was inactive. In addition, the Potency entry in test [4], in test [6], in test [11], in test [12], in test [13] and in test [10] was “inactive” each time. The Potency entry in test [14] was “inactive”. In addition, the Potency in test [9] was 61.1 µM (active).
Regarding `CCCCCCCC/C=C\CCCCCCCC(=O)OC`, the compound was classed as inactive in test [1], in test [15], in [2], in [3] and in [5]. For the same compound, the Potency result in test [4], in test [6], in test [11], in test [13], in [7] and in test [8] was “inactive” each time. In addition, the Potency entry in test [9], in test [10] and in test [14] was “inactive” each time.
With `NC(=O)Nc1ccc(Cl)cc1`, the call in [1], in test [15], in [2], in test [3] and in test [5] was inactive. The Potency entry in test [4], in [6], in test [11], in test [13], in [8] and in test [9] was “inactive” throughout. Moreover, the Potency entry in test [10], in test [14] and in [16] was “inactive” each time.
With `Cc1c(C(=O)NN2CCCCC2)nn(-c2ccc(Cl)cc2Cl)c1-c1ccc(Cl)cc1`, the result in test [1], in test [15], in test [2], in [3] and in [5] was inactive. Besides, the Potency entry in test [4], in [6], in test [11], in test [13], in test [10] and in test [17] was “inactive” each time. Besides, the Potency entry in test [14] was “inactive”. The Potency in test [7], in [8] and in [9] was 11.9 µM (active) in each case.
`Cc1cnc(C)c(C)n1`: the call in [1], in [15], in test [2], in test [3] and in test [5] was inactive. Further, the Potency result in test [4], in test [6], in test [11], in test [12], in [13] and in [7] was “inactive” in each case. The Potency result in test [10], in test [14] and in test [16] was “inactive” throughout.
With `C=CC(C)(O)CCCC(C)CCCC(C)CCCC(C)C` (configuration not stated), the call in test [1], in test [15], in test [2], in [3] and in test [5] was inactive. Moreover, the Potency result in test [4], in [6], in [11], in [12], in test [13] and in [7] was “inactive” throughout. For the same compound, the Potency result in test [9], in [10], in test [14] and in test [16] was “inactive” in each case.
As for `COc1cc2ncnc(Nc3ccc(F)c(Cl)c3)c2cc1OCCCN1CCOCC1`, the result in [1], in test [15], in test [2], in [3] and in test [5] was inactive. Further, the Potency entry in test [4], in test [11], in test [13], in test [10], in test [18] and in test [17] was “inactive” throughout. For the same compound, the Potency result in test [14] is “inactive”. In addition, the Potency in test [7] is 26.6 µM (active); in test [8], 26.6 µM (active); in test [9], 21.1 µM (active); in [16], 10.6 µM (active).
As for `O=C(O)c1ccc(CO)o1`, the compound was classed as inactive in test [1], in test [2], in test [3] and in [5]. Also, the Potency result in test [4], in test [6], in [11], in [12], in test [13] and in [7] was “inactive” throughout. Also, the Potency result in test [8], in test [9], in test [10] and in test [14] was “inactive” in each case.
Turning to `CCCCC(=O)O[C@]1(C(=O)CO)CC[C@H]2[C@@H]3CCC4=CC(=O)CC[C@]4(C)[C@H]3[C@@H](O)C[C@@]21C`, the outcome in [1], in test [15], in test [2], in [3] and in test [5] was inactive. The Potency result in test [4], in [6], in test [13], in test [8], in test [10] and in [14] was “inactive” each time. For the same compound, the Potency entry in test [16] is “inactive”. In addition, the Potency in test [11] was 0.0425 µM [inconclusive] (active).
